What follows are sequences tested against C1QTNF1 (assay: pooled miR-30 sensor sort-seq; sequence = guide strand). Settings: shRNA.
Further: reference of the scale not given here.

Row | Sequence | sensor-assay potency score (higher = more potent)
1 | TCGATCTCCGCGGTCACCCTTC | -1.09
2 | TAGGTCTCCTTCTGGTTCCAGG | -0.883
3 | TTGTTCTTCAGCCCTCTCGGCA | -1.05
4 | TTGGAGGCCTCGATCTCCGCGG | -1.29
5 | TAGGTGTCCAGCTCCTCGCTGA | -0.37
6 | TAGCAGTAGAACTTGCCGGTGA | 0.148
7 | AAGATAGTGATGTTGATCTGGG | -0.107
8 | TAGAGGTTCACGAACTCCGTGT | 0.258
9 | TAGAACTTGCCGGTGAACATGT | 0.14
10 | TCACAGCAGCGCAAGCACCGGG | -0.832
11 | TTCATGTTGTTCTTCAGCCCTC | -0.239
12 | TGTATTTTTCATGTTGTTCTTC | 0.442

Each sequence was assayed against C1orf101 in the same assay as above. Settings: shRNA.

Row | Sequence | sensor-assay potency score (higher = more potent)
13 | TTCATGTAAACAACCACTCTGT | 0.256
14 | TTGAATATTCACTAGGTCGAAA | -0.467
15 | TCTAACTTAATAGTACTTCTGG | 0.677
16 | TTGACTTCCATGTCTGTGCTTC | 0.808
17 | TTGTATTGTGCCATCATCCAAA | -0.463
18 | TAAACAACCACTCTGTGCCATA | -0.921
19 | TTGGTTTCCTCTAATCTCCTTT | 0.267
20 | TAACTCTATAGTACCACAGAAA | -1.26
21 | TTGATAGATTTCCATGTCCTGC | -1.09
22 | TAACTTAATAGTACTTCTGGTA | -0.353
23 | TAAAAACACAGCAATCTCCAGA | -0.0485
24 | TAGTGCATCATCTTTTGTCATT | -1.07

These sequences were tested against C1orf105 in the same assay as above. Settings: shRNA.

Row | Sequence | sensor-assay potency score (higher = more potent)
25 | AACATCTGGAACTTGAAACAAA | -0.678
26 | TTTTCATTTCTTGACATGTGGA | -0.589
27 | TTCTGGGCAAGGAAGAACGTTG | -0.752
28 | TAGTGAATGTTTTCTGTTGGGA | 0.127
29 | TTTCATTTCTTGACATGTGGAG | 0.0387
30 | TACAATTCTCAAAGGATGCTTT | -0.234
31 | TTGACATGTGGAGCACAGCTGT | -0.883
32 | TAAGCCAAGGAATCTTGTCAAA | -1.39
33 | TATAACTCATACAATTCTCAAA | -1.37
34 | TTCATTTCTTGACATGTGGAGC | -1.06
35 | TTTGGGTTGATGAAGACTCATT | -1.17
36 | TTGCCTATTGGTTCCTTTCTGG | 0.0888

Each sequence was assayed against C1orf106 in the same assay as above. Settings: shRNA.

Row | Sequence | sensor-assay potency score (higher = more potent)
37 | TTATTGAAGTATTTAGCACTAA | -0.34
38 | TTCTCCTCCAGGCACAGCCGAC | -1.78
39 | TTGAGCTCCTCGGACACGGCGG | -0.833

Source: the OligoGym collection
